Compounds with a hit are over-represented: about 1.5% of the library has one in this group of screens.
Polio RdRp inh: inhibitors of poliovirus RNA polymerase binding and polymerization; % elongation, % (compound at 16.7 µg/mL); poliovirus polymerase elongation, fluorescence polarization; hits give low values; AID 588519; actives 0.66% (n = 150,000); P03300; in the data active means % elongation below about 90%
Target sequence (P03300 1749-2209 limits assumed): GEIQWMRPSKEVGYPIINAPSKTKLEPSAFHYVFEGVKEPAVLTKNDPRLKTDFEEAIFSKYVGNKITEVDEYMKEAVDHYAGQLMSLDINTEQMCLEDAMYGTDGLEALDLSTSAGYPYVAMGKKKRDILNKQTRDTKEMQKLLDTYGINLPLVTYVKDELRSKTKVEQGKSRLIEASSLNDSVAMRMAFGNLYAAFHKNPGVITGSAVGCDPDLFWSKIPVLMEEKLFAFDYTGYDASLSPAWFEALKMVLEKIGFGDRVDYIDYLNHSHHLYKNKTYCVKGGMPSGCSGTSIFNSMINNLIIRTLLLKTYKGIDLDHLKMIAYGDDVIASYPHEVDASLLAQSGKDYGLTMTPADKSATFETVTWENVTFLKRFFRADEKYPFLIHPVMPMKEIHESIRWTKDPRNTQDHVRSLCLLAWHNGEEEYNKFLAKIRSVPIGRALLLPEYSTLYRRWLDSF
MenB inh: inhibitors of Mycobacterium tuberculosis MenB enzyme; P9WNP5; MenB enzyme assay, absorbance read-out; inhibition, % (test concentration not listed); actives 0.43% (n = 100,000); AID 540299; in the data active means inhibition above about 21%, passing the limit was not always enough
AID504770: growth inhibitors of E. coli YBA685 in a screen for V. cholerae RctB (chromosome II replication) inhibitors | E. coli YBA685 rctB-dependent plasmid, OD600 growth, 3 h; hits give low values | z-score (no concentration beside the values) | actives 0.27% (n = 130,000); in the data active means z-score below about -2, passing the limit was not always enough
MbtI inh: blocks the Mycobacterium tuberculosis siderophore enzyme MbtI | P9WFX0 | purified MbtI enzyme, fluorescence intensity read-out | inhibition, % (no concentration beside the values) | actives 0.89% (n = 100,000) | AID 493033; in the data active means inhibition mostly above about 56%, no sharp cut-off; inactive means mostly below about 77%
Of the large screens only hits and unclear results are named; the others gave an inactive call.

CCOC(=O)/C=C(\C)Sc1cc(=O)oc2ccccc12	Polio RdRp inh 84
COc1ccccc1NC(CC(=O)c1ccccc1)C(=O)O (stereo not given)	none (no result: MbtI inh)
O=C(COc1ccccc1F)Nc1ccc(I)cc1	none (no result: MenB inh)
C/C(=N\NC(N)=S)c1ccc(O)cc1	none
CC(Sc1nnc(C2CC2)n1C1CC1)C(=O)c1ccc(NS(C)(=O)=O)cc1 (stereo not given)	none
COc1ccc(CCN2C(=O)C=CC2=O)cc1	MbtI inh 93.0 (no result: MenB inh)
CCOC(=O)c1sc2nc(SCC(=O)C(C)(C)C)n(Cc3ccccc3Cl)c(=O)c2c1C	none
C=CCn1c(NCc2ccccc2)nc2ccccc21	none (no result: MbtI inh)
O=C1NC(=O)C(=C2CCCCC2)S1	MbtI inh 85.8
CCOC(=O)c1c(-c2ccc(C)cc2)csc1NC(=O)c1cc(-c2ccc(Cl)cc2)on1	none (no result: MenB inh, AID504770, MbtI inh)
CC(CN1CCCN(C)CC1)c1ccccc1 (stereo not given)	none
Cc1ccc(/C=C/C2=Cc3c(sc(N)c3C#N)C(C)(C)C2)o1	MbtI inh 88.7
COc1cc(Cl)ccc1N=NN1CCOCC1	AID504770 -3.9 (no result: Polio RdRp inh, MenB inh, MbtI inh)
COC(=O)c1cc(C)sc1N	MbtI inh 94.9
O=C1C2(Cc3ccccc3)CN3CN(C2)CC1(Cc1ccccc1)C3	none
CCN1CCOC(CC(=O)Nc2ccccc2C)C1=O (stereo not given)	MbtI inh 75
O=C(O)/C=C/C=C/c1ccc(Cl)cc1	none
Cc1ccccc1NC(=O)N1CCCC(c2nc(-c3ccc(F)cc3)no2)C1 (stereo not given)	MenB inh 29
O=C(COC(=O)c1ccncc1)NCc1ccccc1	AID504770 -3.5 (no result: MenB inh)
Cc1ccc(S(=O)(=O)N2CCN(C3=CC(=O)CC(C)(C)C3)CC2)cc1	none
COC(=O)CSc1nc2ccccc2s1	none
C/C(=N\NC(=S)Nc1ccccc1C)c1ccc(O)cc1	Polio RdRp inh 75
CN(C)CCC(=O)c1ccc2c(c1)OCO2	none
CCOc1ccccc1-c1n[nH]c(=S)n1N	Polio RdRp inh 83
COC(CNC(=O)c1cc2c(s1)CSC2)OC	none
Oc1ccc(O)c(C2CC3CCC2C3)c1 (stereo not given)	MbtI inh 102.5
O=C(CCN1C(=O)c2ccccc2S1(=O)=O)Nc1nc(-c2ccccc2)cs1	none
CN1C=C(c2ccccc2)N(c2ccccc2)C1	Polio RdRp inh 67 (no result: MbtI inh)
CC1(C)CSC(=NCc2ccccc2)N1C(=O)Cn1[nH]c(=O)c2ccccc2c1=O	none
O=S1(=O)CCC(n2nnnc2-c2ccccc2)C1 (stereo not given)	AID504770 -2.75 (no result: Polio RdRp inh, MenB inh, MbtI inh)
Nc1nc(CN2CCCCC2)cs1	MenB inh 39
c1nncn1/N=C1/CCCc2nonc21	MbtI inh 84
O=C(NC1CCCC1)c1ccc2c(c1)OCO2	none
CC1(C)CC(NC(=O)CCCC(=O)O)CC(C)(C)N1	none
O=C(/C=C/c1ccccc1Cl)Nc1ncn[nH]1	Polio RdRp inh 67 (no result: MbtI inh)
CCN(CC)S(=O)(=O)c1ccc(/C=C/C(=O)OCc2nnc(-c3ccccc3)o2)cc1	none
Cc1onc(-c2ccccc2)c1C(=O)OCCN1C(=O)c2ccccc2C1=O	none
CC(=O)Nc1ccc(N=NN2CCCCC2)cc1	AID504770 -2.5
CCN(Cc1ccccc1)C(=O)c1cc(-c2ccc(C)c(C)c2)n[nH]1	none
Cc1nn(CCC(N)=S)c2nc(-c3ccccc3)ccc12	Polio RdRp inh 73.0
Cc1cccc(N2CCN(C(=O)Nc3ccccc3)CC2C)c1 (stereo not given)	none
CCC(C)c1ccc(C2=Nn3c(nnc3C(C)C)SC2)cc1 (stereo not given)	Polio RdRp inh 74
Cc1ccc(C23CCC(=O)N2C(C(=O)NC2CC2)CS3)cc1 (stereo not given)	none (no result: Polio RdRp inh)
OC(Cc1cccnc1)(c1ccccc1)c1ccccc1	Polio RdRp inh 89.0
CC(C)COc1ccc(C(=S)N2CCCCC2)cc1	MbtI inh 54
COc1ccc(N2CCN(C(=O)CCS(=O)(=O)c3ccc4nc(C)sc4c3)CC2)cc1	none
CCOC(=O)c1cc(C(=O)OCC)n(C)n1	none (no result: MbtI inh)
CC1(C)CC(NC(=O)CCc2ccccc2)CC(C)(C)N1	MenB inh 39
c1c(SSc2cn3c(n2)CCC3)nc2n1CCC2	MbtI inh 93
COc1ccc(/C=N/NC(=S)Nc2c(C)n(C)n(-c3ccccc3)c2=O)cc1OC	none
O=c1c(Cl)c[nH]n(-c2ccccc2)c1=O	none
CCc1c(C)sc(NC(=O)CCCC(=O)O)c1C(N)=O	Polio RdRp inh 81 (no result: MbtI inh)
N#CC(C#N)=C/C=C(\Sc1nnnn1-c1ccccc1)c1ccccc1	MbtI inh 84
FC(F)(F)c1cc(Br)cc(Br)c1	none
CCOC(=O)[C@@H]1Nc2ccc(C(=O)O)cc2[C@@H]2C=CC[C@H]12	Polio RdRp inh 68
Cn1c(SCC(=O)Nc2ccccc2)nnc1-c1ccco1	none (no result: Polio RdRp inh, MenB inh, MbtI inh)
CC(C)(C)C1C/C(=C\c2ccc3c(c2)OCO3)C(=O)/C(=C/c2ccc3c(c2)OCO3)C1 (stereo not given)	none (no result: MbtI inh)
Cc1nn(CCC#N)c2c1P(=S)(N1CCCCC1)OC(c1ccccc1)=N2 (stereo not given)	Polio RdRp inh 90.0
CN1C(=O)C(=Cc2cn(CC(=O)O)c3ccccc23)C(=O)N(C)C1=S	MbtI inh 75
NCC(=O)Nc1ccc(Br)cc1	none
O=[n+]1c2c(n([O-])c3ccccc31)CCC2	AID504770 -3.35
CCCNC(=O)Nc1ccc(Br)cc1F	none
O=c1sc2c(n1-c1ccccc1)SCC1COc3ccccc3C21 (stereo not given)	none
CN(C)c1nc(C2CC2)nc2c1nnn2Cc1ccccc1Cl	MenB inh 38.1
COc1ccc(C)cc1NC(=O)CSc1ccc(-c2ccccn2)nn1	Polio RdRp inh 81.0 (no result: MenB inh, AID504770, MbtI inh)
CCOc1cc(/C=C2/SC(=S)N(C(C(=O)O)c3ccccc3)C2=O)ccc1O (stereo not given)	none (no result: Polio RdRp inh, MenB inh, MbtI inh)
Nn1c(SCc2ccccc2)n[nH]c1=S	MbtI inh 70
Ic1ccc(Nc2nc3nonc3nc2N/N=C\c2ccco2)cc1	MenB inh 29
C1CCN(SN2CCCCC2)CC1	Polio RdRp inh 78 (no result: MbtI inh)
O=C(Nc1cccc(-n2cnnn2)c1)C1CCCN1C(=O)c1cccs1 (stereo not given)	none
COCCn1c(C)cc(O)c(C(c2ccncc2)N2CCCCC2)c1=O (stereo not given)	none
CC(C)=CC[C@@H](O)C1=CC(=O)c2c(O)ccc(O)c2C1=O	Polio RdRp inh 46 (no result: MenB inh, AID504770)
CCN1CCN(CCCNC(=O)c2cc3cc4ccc(Cl)cc4nc3o2)CC1	AID504770 -2.3
COc1ccccc1-n1c(C)nc(=O)c(-c2ccccc2)c1C	none
S=c1cc(-c2ccccc2)[nH]c(=S)[nH]1	MbtI inh 86
CCN(CC)CCC(=O)c1ccc(OC(C)C)cc1	MbtI inh 65
Cc1nc(-c2cccs2)cs1	none (no result: MenB inh)
O=C(CSc1c2c(nc3ccccc13)CCCC2)NCCC1=CCCCC1	none
